Screening data from PubChem.
LASV entry inh: qHTS for Inhibitors of binding or entry into cells for Lassa Virus; 300,000 tested, 1.2% active; Lassa virus pseudotype entry inhibition, cell reporter; Potency, µM (highest dose often 37.9 µM), for the others: at the highest dose activity change, negative = inhibition, actives largely listed as inhibitors; calls by dose curve; tested in HEK293 cells; also: potency is read from the fitted curve at half-maximal effect; % is scaled to controls: 0 for no effect and ±100 for the full control effect; nearly all actives have a fitted effect of over 50% in size
VACV Venus inh: qHTS for Stage-Specific Inhibitors of Vaccinia Orthopoxvirus: Venus Reporter Primary qHTS; Vaccinia virus Venus reporter expression, fluorescence; Potency, µM (series often up to 36.5 µM), for inactives: at the top dose activity change, negative = inhibition, actives largely listed as inhibitors; 330,000 tested, 0.46% active; calls by dose curve; tested in A549 cells; also: potency is read from the fitted curve at half-maximal effect; % is scaled to controls: 0 for no effect and ±100 for the full control effect; nearly all actives have a fitted effect of over 30% in size
Marburg entry inh: qHTS for inhibitors of binding or entry into cells for Marburg Virus | Marburg virus pseudotyped entry inhibition, cell reporter | Potency, µM (doses to about 37.8 µM), inactives show top-dose activity change, negative = inhibition, hits mostly inhibitors | 300,000 tested, 1.8% active; calls by dose curve; tested in HEK293 cells; also: potency is read from the fitted curve at half-maximal effect; % is scaled to controls: 0 for no effect and ±100 for the full control effect
CHX counter: Cycloheximide Counterscreen for Small Molecule Inhibitors of Shiga Toxin. cell reporter, cycloheximide protein synthesis inhibition counterscreen. max response, %. 300,000 tested, 12% active. AID 2314, 2010; in the data active = max response mostly above about 13%, no sharp cut-off; inactive = mostly below about 14%; also: read at 38.3 µM for the half of the compounds with a filed dose; 0% is about no effect
Shiga toxin inh: A qHTS for Small Molecule Inhibitors of Shiga Toxin | Vero cells, Shiga toxin protein synthesis inhibition reporter | 290,000 tested, 9.2% active | AID 2315, 2010 | inhibition, % at 38.7 µM; in the data active = inhibition mostly above about 28%, no sharp cut-off; inactive = mostly below about 43%; also: 0% is about no effect
Vaccinia mCherry: qHTS for Stage-Specific Inhibitors of Vaccinia Orthopoxvirus: mCherry Reporter Primary qHTS | AID 720579, 2013 | Potency, µM (doses to about 36.5 µM), without a hit: at the top dose activity change, negative = inhibition, usual class: inhibitors | 310,000 tested, 0.63% active | Vaccinia virus mCherry reporter infection, fluorescence; calls by dose curve; tested in A549 cells; also: potency is read from the fitted curve at half-maximal effect; % is scaled to controls: 0 for no effect and ±100 for the full control effect; nearly all actives have a fitted effect of over 35% in size
The depositor's hits bear a star; i = inactive; ? = inconclusive; · = no result shown; [ ] = dose if it differs, or a comment. Many of the other results were omitted from the sample, so hits are more common in it than they were.

SMILES	LASV entry inh	VACV Venus inh	Marburg entry inh	CHX counter	Shiga toxin inh	Vaccinia mCherry
O=C(c1cc[n+]([O-])cc1)N1CCc2c([nH]c3ccccc23)C1c1ccccc1Cl (stereo not drawn)	?	-10%	?	1	-12	-8%
CC(NC(=O)c1ccco1)c1nnc2n1CCN(Cc1ccc(N3CCCC3)cc1)CC2 (stereo not drawn)	·	1%	·	·	·	-3%
CC1(C)NC(C)(C)/C(=C\c2cccs2)C(=O)C1=O	26%	-21%	13µM*	2	-3	?
Cc1cc(Nc2ccccc2)n(C(=O)c2ccc(Cl)cc2)n1	?	61%	1%	35*	72*	-6%
O=C(Nc1ccc(N2CCCC2)c(Cl)c1)c1cccs1	?	-8%	?	71*	95*	-16%
CCOC(=O)c1ccc(NC(=S)NNC(=O)COC)cc1	1%	-10%	11%	-1	-7	-5%
COc1ccc(/C(N)=N/OC(=O)CCc2ccccc2)cc1OC	·	·	·	27*	60	·
CCS(=O)(=O)N1N=C(c2cccc(NS(C)(=O)=O)c2)CC1c1cccs1 (stereo not drawn)	·	·	·	-3	-3	·
CSc1ccc(CNC(=O)C2(C)CCCN(C(C)=O)C2)cc1 (stereo not drawn)	·	4%	·	·	·	-1%
CC1(C)OC(=O)N(CCc2ccccc2)C1(C)O (stereo not drawn)	-6%	·	-14%	-1	-9	·
Cc1ccc(NC(=S)c2ccc3ccccc3n2)c(C)c1	?	-16%	21%[46.1 µM]	30*	85*	-10%
Nc1ccc(C(=O)OCc2csc(-c3ccccc3)n2)cc1[N+](=O)[O-]	-24%	·	0%	7	-7	·
Cc1cccc(NC(=S)Nc2cccc3ccccc23)c1	1%[46.1 µM]	-1%	-7%[46.1 µM]	32*	95*	?
O=C(NCc1ccccc1)c1ccc2ccccc2n1	?	-2%	-1%[46.1 µM]	-2	17	-10%
COc1cc(N=CC2=C(O)c3ccccc3C2=O)cc(OC)c1	21%	-10%	?	20*	64*	-13%
COC(=O)c1cccc(NC(=O)Cc2ccsc2)c1	·	·	·	12	19	·
O=C(c1ccc(CSc2ccc(Cl)cc2)cc1)N1CCCC1	·	·	·	23	61*	·
COc1ccccc1C(=O)Nc1ccc2c(c1)OCCO2	?	-17%	?	41*	85*	·
Cc1nn(C)c(C)c1C1Nc2ccccc2C(=O)N1O (stereo not drawn)	-1%	·	0%	16*	42	·
O=C(N/N=C/c1ccc(OC(=O)c2ccco2)cc1)c1ccncc1	-5%[46.1 µM]	-5%	6%[46.1 µM]	-1	-6	i
COC(=O)c1[nH]c2ccc(Cl)cc2c1NC(=O)Oc1ccccc1	?	-14%	-1%	40*	56*	-14%
CCOc1ccc(NC(=O)COC(=O)c2ccc3c(c2)C(=O)N(CCc2ccccc2)C3=O)cc1	2%	-2%	6%	19*	66*	i
CC(C)c1ccc2c(c1)C1Cc3ccccc3C1N2 (stereo not drawn)	?	-6%	?	56*	42*	?
Brc1ccc(-c2ccc(CNCc3ccccn3)o2)cc1	·	·	·	26*	55	·
O=C(OCc1csc(-c2ccccc2)n1)c1cccs1	7%	-14%	?	34*	49*	-15%
SMILES	LASV entry inh	VACV Venus inh	Marburg entry inh	CHX counter	Shiga toxin inh	Vaccinia mCherry
COc1ccc(N2C(=O)c3ccccc3NC2c2ccc(OC)c(COc3ccc(NC(C)=O)cc3)c2)cc1 (stereo not drawn)	·	-12%	·	·	·	?
CCCC/C(O)=C1\C(=O)CC(C)(C)CC1=Nc1ccccc1OC	3%	·	?	-3	-5	·
CCN1CCCC1CNC(=O)c1cnn(-c2ncc(C)c(-c3ccc(F)cc3)n2)c1C(C)C (stereo not drawn)	·	-3%	·	·	·	-11%
Cc1cccc(NC(=O)c2sc3nc(-c4ccc(F)cc4)cn3c2C)n1	2%	·	?	51	35	·
Clc1ccc(-c2c[nH]c3ccccc23)nn1	3%	-12%	9%[46.1 µM]	5	50	-10%
COc1cccc(NC(=O)CN2CCC(C)CC2)c1	11%	·	5%	30*	35*	·
O=C(Nc1cccc2ncccc12)C(c1ccccc1)c1ccccc1	-3%	·	-26%	-3	-8	·
Oc1[nH]c2ccc(Br)cc2c1N=NC(=S)Nc1ccc(F)cc1	?	-15%	?	-3	-8	?
O=C(Nc1ccc2c(c1)OCCO2)c1cccc(Cl)c1Cl	·	·	·	43*	93*	·
Cc1ncsc1CCOC(=O)c1cccnc1	-5%	-3%	-3%	-4	-4	-15%
CN(C)CCCNC(=O)C(=O)NCC(c1cccs1)S(=O)(=O)c1ccc(F)cc1 (stereo not drawn)	2%	-10%	10%[46.1 µM]	·	·	-7%
O=[N+]([O-])c1cccc(CSc2nc3ccccc3[nH]2)c1	?	-15%	?	13*	38	-24%
Cc1ccc(OCc2cc(C(=O)N3CCN(c4ccccc4)CC3)no2)cc1C	-27%	-8%	1%	41*	59*	-10%
O=C(c1ccco1)N1CCN(c2ncnc3c(-c4ccccc4)nsc23)CC1	?	·	?	17	48	·
O=[N+]([O-])c1ccccc1C=NNc1ccccc1	-11%[46.1 µM]	-3%	?	·	·	?
CCN1C(C(=O)c2ccccc2)=C(OC(=O)c2ccc(OC)cc2)c2ccccc2S1(=O)=O	-20%[46.1 µM]	-13%	2%[46.1 µM]	·	·	-25%
Cc1ccc2nc3ccc(N4CCN(C)CC4)nn3c(=O)c2c1	-29%	-5%	-30%	32*	57*	-3%
C=CCNc1oc(-c2cccs2)nc1C#N	18%	·	-11%	19*	51*	·
COc1ccc(N/C=C/C(=O)c2ccc(C)cc2)c([N+](=O)[O-])c1	?	-18%	?	·	·	i
CCC(Sc1nncn2c1cc1occc12)C(=O)Nc1ccc(C)c(Cl)c1 (stereo not drawn)	-3%[46.1 µM]	-5%	·	·	·	-3%
CCOc1ccc(S(N)(=O)=O)cc1-c1nc2c(C(C)(C)C)nn(C)c2c(=O)[nH]1	-23%	-22%	-2%[46.1 µM]	-4	-6	-11%
O=C(/C=C/c1cccc(Oc2ccccc2)c1)N1CCOCC1	·	·	·	34*	86*	·
O=C(Nc1ccc(Br)cc1F)c1cc(S(=O)(=O)NC2CCCC2)ccc1F	24%[46.1 µM]	-24%	·	·	·	-18%
O=C(NCC1Cc2cccc(-c3ncccn3)c2O1)C1CCOC1 (stereo not drawn)	·	-4%	·	·	·	-10%
COc1ccccc1-c1ccnc(-n2ncc(C(=O)N[C@H]3CCCCNC3=O)c2C2CC2)n1	·	-22%	·	·	·	-12%
Cc1cnc(C(=O)Nc2nnc(C)s2)cn1	6%	-2%	1%	-2	9	-4%
Cc1ccc(S(=O)(=O)CC(=O)c2ccc3c(c2)OCCO3)cc1	10%[46.1 µM]	0%	21%[46.1 µM]	45*	82*	i
